From PubChem BioAssay (NCATS)
Records with an inconclusive call do not appear. The source made the active and inactive calls. Calls follow the shape of the dose curve; as a rule, active = well fitted cell-killing curve with a large enough effect; inconclusive = small, poorly fitted or top-dose-only effect; inactive = no such curve, though single readings can be large or run the other way.

Test: Cell Viability - LYMP2-001 (AID 921);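 also: cells exposed to compound for 24 h at 37 °C; nearly all actives have a fitted effect of over 70% in size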;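 as to activity change, negative = cytotoxic: 0% = DMSO only and full inhibition = tetraoctylammonium bromide control wells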
Conditions: LYMP2-001 lymphoblastoid cell viability; series mostly up to 92.2 µM; activity change, negative = cytotoxic: at the top concentration
Text: NIH Chemical Genomics Center [NCGC]
NIH Molecular Libraries Screening Centers Network [MLSCN]
National Institutes of Environmental Health Sciences [NIEHS]
National Toxicology Program [NTP]
We have developed a 1536-well cell-based assay for quantitative high throughput screening (qHTS) against a number of cell lines to determine in vitro cytotoxicity of small molecules. This particular assay uses a human lymphoblastoid cell line (LYMP2-001) purchased from Coriell Institute for Medical Research.
NCGC Assay Protocol Summary:
The CellTiter-Glo luminescent cell viability assay (Promega) is a homogeneous method to measure the number of viable cells in culture. The end point readout of this assay is based on quantitation of intracellular ATP, an indicator of metabolic activity, using the luciferase reaction. Luciferase catalyzes the oxidation of beetle Luciferin to oxyluciferin and light in the presence of ATP. The luminescent signal is proportional to amount of ATP present.
Using the CellTiter-Glo luminescent cell viability assay, the amount of cellular ATP was measured in the lymphoblastoid cell line with complete culture medium following compound treatment for 24 hours. The assay was performed in opaque white Kalypsys 1536-well plates. In the screen, tetraoctylammonium bromide was used as positive control. Library compounds were measured for their ability to cause acute toxicity in the cell line, as reflected by a decrease in intracellular ATP levels, in a concentration-dependent manner. […] AC50 values were determined from concentration-response data modeled with the standard Hill equation.
qHTS protocol for CellTiter Glo lymphoblastoid cellular assay
[Step] [Parameter] [Value] [Description]
1. Reagent; 5 uL; 2500 lymphoblastoid cells/well
2. Time; 5 hr; 37 C incubation
4. Controls; 23 nL; Tetraoctylammonium bromide 6.4pM to 92 uM
5. Time; 24 hr; 37 C incubation
6. Reagent; 5 uL; CellTiter Glo reagent
7. Time; 30 min; Room Temperature
8. Detection; Luminescence; Viewlux plate reader
Keywords: cell viability, cytotoxicity, lymphoblastoid cell line, luminescence, NTPHTS, NTPHTS_NCGC, NIEHS, DSSTox, MLSMR, MLSCN, NIH Roadmap, qHTS, NCGC
Potency is read from the fitted curve at half-maximal effect.

Structure (SMILES) | activity change, negative = cytotoxic | Potency
O=NN(CCO)CCO | -2.4% (inactive) | –
CC(C)(C)OO | – | inactive
C/C=C/c1ccc2c(c1)OCO2 | -5.73% (inactive) | –
Cc1ccc([N+](=O)[O-])cc1C | -21.1% (inactive) | –
CC(C)(OO)c1ccccc1 | – | 39.8 µM (active)
ClC(Cl)(Cl)c1ccccc1 | – | inactive
Clc1nc(Cl)nc(Nc2ccccc2Cl)n1 | -2.68% (inactive) | –
CC(Cl)Cl | 14.4% (inactive) | –
O=NN(c1ccccc1)c1ccccc1 | -7.46% (inactive) | –
Brc1ccc(Oc2cc(Br)c(Br)cc2Br)c(Br)c1 | – | inactive
C=CC(C)=O | -3.66% (inactive) | –
CC(O)CCl (stereo not given) | 33.7% (inactive) | –
c1ccc(OP(Oc2ccccc2)Oc2ccccc2)cc1 | -17.5% (inactive) | –
N#CCCCl | – | inactive
C=C(Cl)Cl | -17.8% (inactive) | –
c1nc[nH]n1 | 4.14% (inactive) | –
ClC(Cl)=C(c1ccc(Cl)cc1)c1ccc(Cl)cc1 | – | inactive
CCCOC(=O)c1ccccc1C(=O)OCCC | 14.5% (inactive) | –
Clc1nc(Cl)nc(Cl)n1 | -6.23% (inactive) | –
OCC1CO1 (stereo not given) | -18.4% (inactive) | –

Structure (SMILES) | activity change, negative = cytotoxic | Potency
NC(=S)Nc1ccccc1 | – | inactive
CCOP(=S)(OCC)SCSC(C)(C)C | -12.3% (inactive) | –
S=C=Nc1cccc2ccccc12 | -13.1% (inactive) | –
COc1ccc(N)cc1 | – | inactive
O=C(Cl)C(Cl)(Cl)Cl | -25.5% (inactive) | –
ClC(Cl)=C(Cl)Cl | – | inactive
CCCCCCCCCc1ccc(O)cc1 | 3.14% (inactive) | –
Clc1cc(Cl)c(-c2cc(Cl)c(Cl)cc2Cl)cc1Cl | -7.45% (inactive) | –
COC1=CC(=O)OC(CCc2ccccc2)C1 (stereo not given) | -6.51% (inactive) | –
C=CC(=C)C | -13.6% (inactive) | –
Nc1c(Cl)c(Cl)nc(C(=O)O)c1Cl | -8.56% (inactive) | –
CC(C)(C)OOC(C)(C)C | 28.5% (inactive) | –
Cc1cccc([N+](=O)[O-])c1 | -6.47% (inactive) | –
CCSC(=O)Cl | -12.8% (inactive) | –
CCN(CC)c1ccccc1 | 19.8% (inactive) | –
ClC1=C(Cl)C2(Cl)C3C4C=CC(C4)C3C1(Cl)C2(Cl)Cl (stereo not given) | – | 39.8 µM (active)
C=C(C)C(=O)OCC1CO1 (stereo not given) | -2.86% (inactive) | –
C=CCc1ccc(OC)cc1 | 10.9% (inactive) | –
CCCC(=O)Cl | -4.91% (inactive) | –
c1ccc2c(c1)CCCC2 | -0.969% (inactive) | –
